Results: paper PMC7862700, “An all-to-all approach to the identification of sequence-specific readers for epigenetic DNA modifications on cytosine”

How the values were obtained:
Assay in all cases: DAPPL (digital affinity profiling via proximity ligation, sequencing); 10 mM Tris-HCl pH 7.5, 50 mM NaCl, 1 mM DTT, 4% glycerol, room temperature, 30 min; GST-TFs on glutathione beads, 16-mer random dsDNA library, 0.1% formaldehyde crosslink after washing; high values mean tight binding
[1] = target: T1, FLI1 (Homo sapiens, UniProt Q01543 1-452); details: protein: recombinant; tags: N-terminal GST; dsDNA, one strand shown
T1 sequence: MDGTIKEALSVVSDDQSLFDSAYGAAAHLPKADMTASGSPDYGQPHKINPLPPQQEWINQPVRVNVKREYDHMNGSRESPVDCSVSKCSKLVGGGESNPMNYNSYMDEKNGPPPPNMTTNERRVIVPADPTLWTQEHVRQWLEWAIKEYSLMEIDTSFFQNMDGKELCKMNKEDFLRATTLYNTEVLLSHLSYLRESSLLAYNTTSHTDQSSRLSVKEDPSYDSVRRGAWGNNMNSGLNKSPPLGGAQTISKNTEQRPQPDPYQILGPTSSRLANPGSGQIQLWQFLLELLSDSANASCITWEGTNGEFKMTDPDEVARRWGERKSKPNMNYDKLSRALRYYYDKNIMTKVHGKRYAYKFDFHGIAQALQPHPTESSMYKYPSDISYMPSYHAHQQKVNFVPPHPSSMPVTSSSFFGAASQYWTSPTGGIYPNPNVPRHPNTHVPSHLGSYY
Outline: (§1)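 The binding signal reported is, for every hexamer, its read frequency for a factor over its read frequency for the tag-only sample. Reads came from pools of yeast-expressed, GST-fused human transcription factors on glutathione beads, barcoded with DNA and mixed with that sample, which were incubated with 200 nmole of a random double-stranded 16-mer DNA library in Tris/NaCl/DTT/glycerol buffer at room temperature for 30 min. After washing, the pools were crosslinked with 0.1% formaldehyde, proximity-ligated with BsaI/T4 ligase for 1 h at 37 °C, PCR-amplified and sequenced on an Illumina NextSeq500.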

[2] = target: T2, ELK1 (Homo sapiens, UniProt P19419 1-428); details: protein: recombinant; tags: N-terminal GST; dsDNA, one strand shown
T2 sequence: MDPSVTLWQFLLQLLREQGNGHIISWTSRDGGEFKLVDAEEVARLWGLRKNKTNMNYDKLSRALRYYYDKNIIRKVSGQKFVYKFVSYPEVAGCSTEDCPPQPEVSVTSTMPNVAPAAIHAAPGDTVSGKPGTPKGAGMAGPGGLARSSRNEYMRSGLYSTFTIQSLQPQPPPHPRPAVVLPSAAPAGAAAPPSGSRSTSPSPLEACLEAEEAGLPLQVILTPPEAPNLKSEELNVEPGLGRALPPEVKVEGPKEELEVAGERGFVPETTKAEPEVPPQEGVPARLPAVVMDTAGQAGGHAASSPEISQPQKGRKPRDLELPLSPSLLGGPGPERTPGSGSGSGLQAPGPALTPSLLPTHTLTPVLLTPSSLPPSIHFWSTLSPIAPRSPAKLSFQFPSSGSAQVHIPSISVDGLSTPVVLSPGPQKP
Outline: as §1

[3] = target: T3, GABPA (Homo sapiens, UniProt Q06546 1-454); details: protein: recombinant; tags: N-terminal GST; dsDNA, one strand shown
T3 sequence: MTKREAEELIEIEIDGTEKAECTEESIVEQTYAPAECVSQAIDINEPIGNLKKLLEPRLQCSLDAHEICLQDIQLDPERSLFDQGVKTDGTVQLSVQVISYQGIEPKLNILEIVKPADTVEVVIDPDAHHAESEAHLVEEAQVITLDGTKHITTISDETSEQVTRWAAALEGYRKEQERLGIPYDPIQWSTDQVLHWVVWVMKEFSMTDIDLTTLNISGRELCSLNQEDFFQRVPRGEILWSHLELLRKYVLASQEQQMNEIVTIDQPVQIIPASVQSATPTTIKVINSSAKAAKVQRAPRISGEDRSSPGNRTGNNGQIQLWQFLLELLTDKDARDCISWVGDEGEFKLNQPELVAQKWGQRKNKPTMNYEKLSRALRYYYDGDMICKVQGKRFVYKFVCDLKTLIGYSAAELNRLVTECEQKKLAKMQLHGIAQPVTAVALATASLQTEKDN
Outline: as §1

[4] = target: T4, ERG (Homo sapiens, UniProt P11308 1-479); details: protein: recombinant; tags: N-terminal GST; dsDNA, one strand shown
T4 sequence: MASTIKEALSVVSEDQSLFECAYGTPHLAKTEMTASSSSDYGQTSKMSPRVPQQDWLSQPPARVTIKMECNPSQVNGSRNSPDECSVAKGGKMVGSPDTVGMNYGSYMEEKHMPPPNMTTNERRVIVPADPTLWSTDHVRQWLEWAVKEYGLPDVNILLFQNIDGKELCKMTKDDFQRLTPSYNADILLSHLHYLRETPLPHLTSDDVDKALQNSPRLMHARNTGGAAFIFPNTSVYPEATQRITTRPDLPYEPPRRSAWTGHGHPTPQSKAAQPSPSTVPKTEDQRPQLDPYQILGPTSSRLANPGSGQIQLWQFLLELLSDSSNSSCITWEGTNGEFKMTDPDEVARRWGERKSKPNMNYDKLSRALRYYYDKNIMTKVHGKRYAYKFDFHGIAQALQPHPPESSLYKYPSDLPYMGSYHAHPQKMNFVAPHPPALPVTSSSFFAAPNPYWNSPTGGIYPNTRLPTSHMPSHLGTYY
Outline: as §1

[5] = target: ELF1 (Homo sapiens, UniProt P32519 1-619); details: protein: recombinant; tags: N-terminal GST; dsDNA, one strand shown
Outline: as §1

[6] = target: T5, EHF (Homo sapiens, UniProt Q9NZC4 1-300); details: protein: recombinant; tags: N-terminal GST; dsDNA, one strand shown
T5 sequence: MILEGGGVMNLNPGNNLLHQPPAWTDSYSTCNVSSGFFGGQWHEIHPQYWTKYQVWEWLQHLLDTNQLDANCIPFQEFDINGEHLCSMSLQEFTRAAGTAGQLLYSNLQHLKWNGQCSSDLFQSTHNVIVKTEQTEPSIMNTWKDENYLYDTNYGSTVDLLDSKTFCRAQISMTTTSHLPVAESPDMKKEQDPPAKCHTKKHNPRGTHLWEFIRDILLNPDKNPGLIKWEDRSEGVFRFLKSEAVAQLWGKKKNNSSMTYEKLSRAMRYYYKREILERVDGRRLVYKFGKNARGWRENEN
Outline: as §1

[7] = target: SPI1 (Homo sapiens, UniProt P17947 1-270); details: protein: recombinant; tags: N-terminal GST; dsDNA, one strand shown
Outline: as §1

[8] = target: SPIB (Homo sapiens, UniProt Q01892 1-262); details: protein: recombinant; tags: N-terminal GST; dsDNA, one strand shown
Outline: as §1

[9] = target: T6, ELK3 (Homo sapiens, UniProt P41970 1-407); details: protein: recombinant; tags: N-terminal GST; dsDNA, one strand shown
T6 sequence: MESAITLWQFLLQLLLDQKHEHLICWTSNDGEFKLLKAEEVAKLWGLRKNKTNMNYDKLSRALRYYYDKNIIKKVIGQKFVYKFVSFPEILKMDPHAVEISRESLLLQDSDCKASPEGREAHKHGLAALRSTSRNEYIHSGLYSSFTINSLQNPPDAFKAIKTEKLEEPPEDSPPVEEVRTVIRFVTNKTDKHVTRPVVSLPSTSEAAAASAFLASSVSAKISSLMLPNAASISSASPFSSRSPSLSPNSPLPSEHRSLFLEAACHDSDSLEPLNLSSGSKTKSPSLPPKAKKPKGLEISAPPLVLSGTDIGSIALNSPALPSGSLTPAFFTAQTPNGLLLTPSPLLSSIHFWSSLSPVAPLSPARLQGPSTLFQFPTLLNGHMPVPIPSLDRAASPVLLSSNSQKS
Outline: as §1

[10] = target: T7, FEV (Homo sapiens, UniProt Q99581 1-238); details: protein: recombinant; tags: N-terminal GST; dsDNA, one strand shown
T7 sequence: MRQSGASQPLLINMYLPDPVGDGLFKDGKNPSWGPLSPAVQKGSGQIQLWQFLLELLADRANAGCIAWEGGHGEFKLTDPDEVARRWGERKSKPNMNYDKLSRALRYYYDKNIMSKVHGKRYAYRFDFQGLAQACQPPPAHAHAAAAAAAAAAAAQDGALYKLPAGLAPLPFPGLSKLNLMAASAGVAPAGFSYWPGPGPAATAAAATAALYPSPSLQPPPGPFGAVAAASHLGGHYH
Outline: as §1

[11] = target: ETV5 (Homo sapiens, UniProt P41161 1-510); details: protein: recombinant; tags: N-terminal GST; dsDNA, one strand shown
Outline: as §1

[12] = target: HSF1 (Homo sapiens, UniProt Q00613 1-529); details: protein: recombinant; tags: N-terminal GST; chain copies: 3; dsDNA, one strand shown
Outline: as §1

[13] = target: T8, SPIC (Homo sapiens, UniProt Q8N5J4 1-248); details: protein: recombinant; tags: N-terminal GST; dsDNA, one strand shown
T8 sequence: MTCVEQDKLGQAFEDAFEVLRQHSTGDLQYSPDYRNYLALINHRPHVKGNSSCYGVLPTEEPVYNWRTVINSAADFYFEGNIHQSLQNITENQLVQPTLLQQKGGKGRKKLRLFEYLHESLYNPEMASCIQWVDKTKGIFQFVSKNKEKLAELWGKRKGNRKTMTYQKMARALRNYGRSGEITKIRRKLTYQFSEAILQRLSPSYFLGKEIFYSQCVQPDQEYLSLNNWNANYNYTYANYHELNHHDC
Outline: as §1

[14] = target: ELF4 (Homo sapiens, UniProt Q99607 1-663); details: protein: recombinant; tags: N-terminal GST; dsDNA, one strand shown
Outline: as §1

[15] = target: T9, ELK4 (Homo sapiens, UniProt P28324-2 1-405); details: protein: recombinant; tags: N-terminal GST; dsDNA, one strand shown
T9 sequence: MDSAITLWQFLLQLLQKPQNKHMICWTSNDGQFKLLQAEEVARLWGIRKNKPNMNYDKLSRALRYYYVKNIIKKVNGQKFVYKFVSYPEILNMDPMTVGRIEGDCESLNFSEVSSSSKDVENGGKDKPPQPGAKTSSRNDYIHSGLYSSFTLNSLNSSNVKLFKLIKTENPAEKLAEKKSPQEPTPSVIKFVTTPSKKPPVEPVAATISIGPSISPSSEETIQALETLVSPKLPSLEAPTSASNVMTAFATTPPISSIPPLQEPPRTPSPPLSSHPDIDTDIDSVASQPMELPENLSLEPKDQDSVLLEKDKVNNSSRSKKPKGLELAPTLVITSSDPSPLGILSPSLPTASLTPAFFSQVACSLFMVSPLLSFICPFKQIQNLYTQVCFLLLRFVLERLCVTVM
Outline: as §1

[16] = target: T10, ETV2 (Homo sapiens, UniProt O00321 1-342); details: protein: recombinant; tags: N-terminal GST; dsDNA, one strand shown
T10 sequence: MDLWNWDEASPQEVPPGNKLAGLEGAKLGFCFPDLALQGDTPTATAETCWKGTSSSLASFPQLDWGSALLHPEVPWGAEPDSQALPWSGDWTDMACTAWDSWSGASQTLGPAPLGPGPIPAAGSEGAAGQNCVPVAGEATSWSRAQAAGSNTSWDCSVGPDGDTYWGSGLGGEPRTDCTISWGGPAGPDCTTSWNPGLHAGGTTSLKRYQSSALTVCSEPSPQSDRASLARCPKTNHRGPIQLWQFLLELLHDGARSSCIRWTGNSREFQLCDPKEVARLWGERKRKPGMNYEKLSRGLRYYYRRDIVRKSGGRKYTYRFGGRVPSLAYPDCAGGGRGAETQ
Outline: as §1

[17] = target: T11, ELF3 (Homo sapiens, UniProt P78545 1-371); details: protein: recombinant; tags: N-terminal GST; dsDNA, one strand shown
T11 sequence: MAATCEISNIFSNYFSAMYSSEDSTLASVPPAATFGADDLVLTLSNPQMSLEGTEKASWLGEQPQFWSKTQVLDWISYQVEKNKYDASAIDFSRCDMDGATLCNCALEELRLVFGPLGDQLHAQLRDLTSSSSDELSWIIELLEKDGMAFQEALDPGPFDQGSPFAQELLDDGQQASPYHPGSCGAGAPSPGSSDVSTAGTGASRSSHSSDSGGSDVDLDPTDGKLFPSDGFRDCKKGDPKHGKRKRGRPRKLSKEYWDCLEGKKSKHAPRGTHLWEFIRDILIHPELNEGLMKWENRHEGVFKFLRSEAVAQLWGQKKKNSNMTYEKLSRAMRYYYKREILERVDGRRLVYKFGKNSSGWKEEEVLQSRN
Outline: as §1

[18] = target: ETV1 (Homo sapiens, UniProt P50549 1-477); details: protein: recombinant; tags: N-terminal GST; dsDNA, one strand shown
Outline: as §1

Sequence of SPIB (Q01892 whole entry): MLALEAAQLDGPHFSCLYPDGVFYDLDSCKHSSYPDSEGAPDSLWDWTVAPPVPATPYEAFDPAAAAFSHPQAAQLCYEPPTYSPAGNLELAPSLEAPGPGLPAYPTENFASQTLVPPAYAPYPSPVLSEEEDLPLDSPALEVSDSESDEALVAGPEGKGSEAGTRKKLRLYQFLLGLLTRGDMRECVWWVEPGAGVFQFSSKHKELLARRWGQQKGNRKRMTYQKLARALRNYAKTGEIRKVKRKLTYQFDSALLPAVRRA
Sequence of ELF1 (P32519 whole entry): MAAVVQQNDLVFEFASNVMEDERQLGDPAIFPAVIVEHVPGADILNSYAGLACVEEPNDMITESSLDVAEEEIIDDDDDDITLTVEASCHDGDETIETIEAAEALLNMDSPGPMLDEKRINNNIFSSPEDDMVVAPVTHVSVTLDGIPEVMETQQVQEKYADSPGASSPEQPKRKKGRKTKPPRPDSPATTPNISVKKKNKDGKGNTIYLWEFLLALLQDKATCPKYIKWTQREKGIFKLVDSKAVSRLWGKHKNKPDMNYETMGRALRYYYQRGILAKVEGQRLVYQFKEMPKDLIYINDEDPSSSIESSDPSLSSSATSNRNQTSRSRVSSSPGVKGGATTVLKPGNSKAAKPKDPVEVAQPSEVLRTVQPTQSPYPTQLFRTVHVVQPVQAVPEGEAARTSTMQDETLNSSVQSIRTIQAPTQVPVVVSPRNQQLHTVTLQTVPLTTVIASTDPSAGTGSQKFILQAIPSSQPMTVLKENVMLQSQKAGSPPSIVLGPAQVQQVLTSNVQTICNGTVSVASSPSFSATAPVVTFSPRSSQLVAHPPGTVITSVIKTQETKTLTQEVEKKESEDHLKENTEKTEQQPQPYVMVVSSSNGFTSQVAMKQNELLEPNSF
Sequence of ETV5 (P41161 whole entry): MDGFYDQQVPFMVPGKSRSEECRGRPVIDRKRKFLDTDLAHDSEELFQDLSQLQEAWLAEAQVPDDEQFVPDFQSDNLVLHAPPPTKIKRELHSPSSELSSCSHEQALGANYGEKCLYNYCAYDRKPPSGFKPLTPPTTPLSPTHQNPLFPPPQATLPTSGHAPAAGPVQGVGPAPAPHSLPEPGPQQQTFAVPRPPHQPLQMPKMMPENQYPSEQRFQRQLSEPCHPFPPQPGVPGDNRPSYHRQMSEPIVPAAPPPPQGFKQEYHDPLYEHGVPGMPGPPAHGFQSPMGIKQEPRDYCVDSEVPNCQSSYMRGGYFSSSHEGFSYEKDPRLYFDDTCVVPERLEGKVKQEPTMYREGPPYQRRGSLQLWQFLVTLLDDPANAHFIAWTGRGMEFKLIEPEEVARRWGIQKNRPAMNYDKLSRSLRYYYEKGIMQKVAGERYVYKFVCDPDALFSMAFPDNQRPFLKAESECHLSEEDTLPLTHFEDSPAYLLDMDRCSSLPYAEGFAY
Sequence of HSF1 (Q00613 whole entry): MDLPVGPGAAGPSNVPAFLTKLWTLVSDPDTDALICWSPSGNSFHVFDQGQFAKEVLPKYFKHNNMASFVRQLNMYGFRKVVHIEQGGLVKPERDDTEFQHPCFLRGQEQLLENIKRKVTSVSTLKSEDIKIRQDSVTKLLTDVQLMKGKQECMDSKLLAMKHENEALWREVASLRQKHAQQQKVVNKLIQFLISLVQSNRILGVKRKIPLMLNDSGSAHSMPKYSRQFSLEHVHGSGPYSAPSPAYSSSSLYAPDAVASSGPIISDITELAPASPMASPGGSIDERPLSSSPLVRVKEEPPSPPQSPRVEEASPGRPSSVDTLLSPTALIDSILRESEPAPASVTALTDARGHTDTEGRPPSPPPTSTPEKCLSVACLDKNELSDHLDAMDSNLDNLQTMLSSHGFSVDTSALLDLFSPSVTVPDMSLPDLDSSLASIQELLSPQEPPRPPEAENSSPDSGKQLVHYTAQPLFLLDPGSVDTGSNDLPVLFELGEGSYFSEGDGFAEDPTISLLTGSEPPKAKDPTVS
Sequence of ELF4 (Q99607 whole entry): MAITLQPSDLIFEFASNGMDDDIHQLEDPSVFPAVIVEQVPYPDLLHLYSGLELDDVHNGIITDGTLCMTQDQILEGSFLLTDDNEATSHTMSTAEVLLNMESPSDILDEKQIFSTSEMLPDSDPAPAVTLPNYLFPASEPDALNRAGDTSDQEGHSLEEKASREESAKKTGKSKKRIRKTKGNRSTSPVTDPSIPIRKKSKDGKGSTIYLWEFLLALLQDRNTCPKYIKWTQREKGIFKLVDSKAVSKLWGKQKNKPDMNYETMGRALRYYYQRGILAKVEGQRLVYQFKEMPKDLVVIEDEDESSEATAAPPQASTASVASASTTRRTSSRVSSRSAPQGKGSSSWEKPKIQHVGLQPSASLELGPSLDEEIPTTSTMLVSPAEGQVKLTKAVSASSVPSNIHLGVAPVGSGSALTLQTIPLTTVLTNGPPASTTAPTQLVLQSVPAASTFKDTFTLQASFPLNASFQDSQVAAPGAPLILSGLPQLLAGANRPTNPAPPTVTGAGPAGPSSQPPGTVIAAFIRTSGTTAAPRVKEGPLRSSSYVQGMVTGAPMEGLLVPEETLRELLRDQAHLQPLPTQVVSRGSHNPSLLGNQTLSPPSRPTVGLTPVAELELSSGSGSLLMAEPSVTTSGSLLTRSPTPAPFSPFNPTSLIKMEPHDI
Sequence of ETV1 (P50549 whole entry): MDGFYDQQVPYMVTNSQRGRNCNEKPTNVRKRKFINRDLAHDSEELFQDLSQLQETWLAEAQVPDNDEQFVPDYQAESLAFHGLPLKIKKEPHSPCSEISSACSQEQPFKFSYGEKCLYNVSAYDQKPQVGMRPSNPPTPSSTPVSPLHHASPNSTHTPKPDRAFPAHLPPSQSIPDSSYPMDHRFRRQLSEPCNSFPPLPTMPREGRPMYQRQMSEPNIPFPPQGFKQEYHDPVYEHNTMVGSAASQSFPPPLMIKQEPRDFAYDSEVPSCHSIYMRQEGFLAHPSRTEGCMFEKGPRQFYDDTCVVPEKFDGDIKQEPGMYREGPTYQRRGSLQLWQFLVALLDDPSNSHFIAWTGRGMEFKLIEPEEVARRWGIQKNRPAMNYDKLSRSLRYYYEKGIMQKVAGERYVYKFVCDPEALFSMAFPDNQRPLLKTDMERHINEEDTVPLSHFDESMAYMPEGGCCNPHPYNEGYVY

Q: For GTCTTC, which binding signal [1] is on record?
A: 1.4 fold enrichment (6-mer frequency, TF over GST control)

Q: And the binding signal [2]?
A: 1.31 fold enrichment (6-mer frequency, TF over GST control)

Q: And the binding signal [3]?
A: 1.19 fold enrichment (6-mer frequency, TF over GST control)

Q: And the binding signal [4]?
A: 1.42 fold enrichment (6-mer frequency, TF over GST control)

Q: And the binding signal [5]?
A: 1.43 fold enrichment (6-mer frequency, TF over GST control)

Q: And the binding signal [6]?
A: 1.31 fold enrichment (6-mer frequency, TF over GST control)

Q: And the binding signal [7]?
A: 1.28 fold enrichment (6-mer frequency, TF over GST control)

Q: What about the binding signal [8] of the same sequence?
A: 1.29 fold enrichment (6-mer frequency, TF over GST control)

Q: And the binding signal [9]?
A: 1.17 fold enrichment (6-mer frequency, TF over GST control)

Q: And the binding signal [10]?
A: 1.34 fold enrichment (6-mer frequency, TF over GST control)

Q: And the binding signal [11]?
A: 1.31 fold enrichment (6-mer frequency, TF over GST control)

Q: And the binding signal [12]?
A: 1.17 fold enrichment (6-mer frequency, TF over GST control)

Q: What about the binding signal [13] of the same sequence?
A: 1.18 fold enrichment (6-mer frequency, TF over GST control)

Q: What about the binding signal [14] of the same sequence?
A: 1.23 fold enrichment (6-mer frequency, TF over GST control)

Q: What about the binding signal [15] of the same sequence?
A: 1.14 fold enrichment (6-mer frequency, TF over GST control)

Q: What about the binding signal [16] of the same sequence?
A: 1.22 fold enrichment (6-mer frequency, TF over GST control)

Q: And the binding signal [17]?
A: 1.46 fold enrichment (6-mer frequency, TF over GST control)

Q: And the binding signal [18]?
A: 1.29 fold enrichment (6-mer frequency, TF over GST control)
